About 79,000 compounds went through this panel and 15% of them were active in at least one assay; those are over-represented in the sample as a whole. Calls of active or inactive are those of the source. Rule as the data show it: active = growth inhibition above about 70%; inactive = the rest.
How the values were obtained:
[1] = NCI Yeast Anticancer Drug Screen. Data for the rad50 strain (AID 155);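 also: 0% = growth of vehicle-only cultures of the same strain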; conditions: S. cerevisiae rad50 strain growth inhibition; at 50.0 µM; stronger effect = higher value
How it was run: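 Genetically altered yeast (DNA repair pathway); compound treatment; growth inhibition vs vehicle ctrl.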

[2] = NCI Yeast Anticancer Drug Screen. Data for the mec2-1 strain (AID 157); conditions: S. cerevisiae mec2-1 strain, at 50.0 µM, stronger effect = higher value
How it was run: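 Using mec2-1 yeast: add compound, measure growth, express inhibition versus vehicle-treated cultures.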

[3] = NCI Yeast Anticancer Drug Screen. Data for the sgs1 mgt1 strain (AID 161);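 also: 0% = growth of cultures given vehicle only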; conditions: S. cerevisiae sgs1 mgt1 strain, at 50.0 µM, stronger effect = higher value
How it was run: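 Yeast cells carrying a defined DNA-repair defect were exposed to test compounds. Growth inhibition was measured relative to vehicle-treated controls.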

[4] = NCI Yeast Anticancer Drug Screen. Data for the cln2 rad14 strain (AID 165);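 also: 0% = growth equal to vehicle treated cultures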; conditions: S. cerevisiae cln2 rad14 strain, at 50.0 µM, stronger effect = higher value
How it was run: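 Yeast strain cln2 rad14, bearing defects in cell cycle control and DNA repair, serves as the test system; values reflect growth inhibition compared with vehicle.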

[5] = NCI Yeast Anticancer Drug Screen. Data for the bub3 strain (AID 167); conditions: S. cerevisiae bub3 mutant strain, at 50.0 µM, stronger effect = higher value
How it was run: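 Yeast carrying a defined mutation is treated with each compound, and growth is compared with that of vehicle-exposed cells to give inhibition.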

[6] = NCI Yeast Anticancer Drug Screen. Data for the mlh1 rad18 strain (AID 175); conditions: S. cerevisiae mlh1 rad18 strain growth inhibition; at 50.0 µM; stronger effect = higher value
How it was run: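 Steps: expose repair-defective yeast to compound; measure growth; express inhibition against vehicle-treated controls.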

Measured: growth inhibition

O=C1C2=C(c3ccccc31)C(c1ccc(F)cc1)N1C(=O)CCSC1=N2 (stereo unspecified)
inactive: [1] 45.1% | [2] 19.1% | [3] 63% | [4] 40.1% | [5] 48.6% | [6] 56.1%

COc1ccc(C(O)CC(O)(C(F)(F)F)C(F)(F)F)cc1 (stereo unspecified)
inactive: [1] 52.7% | [2] 27.6% | [3] 35.3% | [4] 20.3% | [5] 46%
active: [6] 80.8%

COC(=O)C(C(=O)C(=O)Nc1cccc(OC)c1)c1cnc2ccccc2n1 (stereo unspecified)
inactive: [1] -16.4% | [2] -8.85% | [3] -9.45% | [4] 21.2% | [5] 6.9% | [6] -10.5%

O=C(CCN1CCC2CCC(C2)C1)c1ccc(Cl)cc1 (stereo unspecified)
inactive: [1] 17.3% | [2] 3.35% | [3] 46.5% | [4] -4% | [5] 21.3% | [6] -7.3%

CN1CC(=O)N(C(=O)c2ccccc2)C1=N
inactive: [1] -6.6% | [2] -17.2% | [3] -6.4% | [4] -17.9% | [5] -2.15% | [6] 9.55%

CC1(CO)COC(=O)C(C)(C2(C)NC(C)(CO)COC2=O)N1 (stereo unspecified)
inactive: [1] 3.6% | [2] -17.6% | [3] -17.6% | [4] 13.1% | [5] -24.2% | [6] 4.05%

CCO[Si](CCCN)(OCC)OCC
inactive: [1] -37.5% | [2] -58.2% | [3] -36.2% | [4] 0.95% | [5] -22.1% | [6] -33.8%

c1ccc(-c2c3ccccc3cc3c2ccc2ccccc23)cc1
inactive: [1] -13.4% | [2] -12.2% | [3] -3.95% | [4] 9.25% | [5] 19.5% | [6] 0.55%

CC(C)(CO)NCC(O)CS(=O)(=O)O (stereo unspecified)
inactive: [1] -30.8% | [2] -16.6% | [3] -9% | [4] -61% | [5] 4.25% | [6] 0.4%

COc1cc(C(=O)NOCc2cccc(C(F)(F)F)c2)cc(OC)c1OC
inactive: [1] 39.8% | [2] -11.2% | [3] 15.9% | [4] -14.8% | [5] 2.5% | [6] 6.25%

O=C(O)CCCCCCCCC(=O)c1cc(O)ccc1O
inactive: [1] -5.3% | [2] 42.1% | [3] 35.7% | [4] -7.25% | [5] 20.4% | [6] 7.9%

O=C(Nc1cc2ccccc2cc1C(=O)O)Nc1cccc2ccccc12
inactive: [1] 10.2% | [2] 7% | [3] 32.6% | [4] 6.2% | [5] 20.1% | [6] 30.3%

CC(C)=Cc1cc(-c2cc(C=C(C)C)[nH]n2)n[nH]1
inactive: [1] -35.4% | [2] -2% | [3] -20.4% | [4] -24.6% | [5] -9.2% | [6] -11.9%

CC(=O)C(C(C)=O)C(c1cccnc1)C(C(C)=O)C(C)=O
inactive: [1] 2.7% | [2] 0.65% | [3] 10% | [4] 0.1% | [5] 25.3% | [6] -10.5%

O=C1c2ccccc2C(O)(c2ccccc2)c2ccccc21
inactive: [1] 13.4% | [2] 20.6% | [3] 13.8% | [4] -21.6% | [5] 13.4% | [6] 0.35%

NCCCCCC(CCN)SCC1OC(n2cnc3c(N)ncnc32)C(O)C1O (stereo unspecified)
inactive: [1] 17.6% | [2] -2.45% | [3] -5.1% | [4] -7.45% | [5] -0.95% | [6] 25.9%

O=[n+]1c2ccccc2n([O-])c2cn(-c3ccccc3)c(-c3ccccc3)c21
inactive: [2] 67.4% | [5] 46.9%
active: [1] 73.5% | [3] 88.3% | [4] 80.5% | [6] 89.2%

CCCCCCCCCCCCCCCCSC(=N)N
inactive: [1] 25.2% | [2] 21.2% | [3] 55.8% | [4] 14.1% | [5] 40% | [6] 38%

C#CCN(C(=O)C(F)(F)F)C(/C=C\C(=O)OC)(C(=O)OCC)C(=O)OCC
inactive: [1] -10.3% | [2] -24.9% | [3] -0.45% | [4] -4.5% | [5] -17.2% | [6] -2.55%

N=c1c2ccccc2nc2oc3ccccc3n12
inactive: [1] 48.8% | [2] 12% | [3] 7.7% | [4] 13.2% | [5] 24.9% | [6] 6.5%

CCCCC1CCC2CCCCC2C1 (stereo unspecified)
inactive: [1] 3.4% | [2] -2.5% | [3] -8.05% | [4] -18.1% | [5] -11.2% | [6] 8%
